The supplement of paper PMC10849652
Of roughly 7,900 targets only a part is listed; those with a hit were picked by preference. About 0.6% of all pairs of compound and target were hits. Unmarked numbers belong to inactive results.

Columns and labels:
Assay in all cases: log2 fold change, soluble protein after heating vs DMSO (PISA); higher = thermal stabilisation; K562 cells, 10 uM, 30 min; active = over 0.2 and 3.5 SD of the protein, either way, in both replicates (recomputed)
[1] = compound: NC(=O)Nc1cc(-c2cccc(F)c2)sc1C(=O)N[C@H]1CCCNC1
In short: (§1)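 K562 cells at 2×10^6 cells/mL were treated with 10 μM compound for 30 min. Aliquots were heated for 3 min across 48°C-58°C, pooled, and extracted in PBS with 0.5% NP-40 at 4°C; soluble protein was the supernatant after 21,000xg for 90 min. Soluble protein was quantified by TMTpro 16plex LC-MS/MS with channel sums equalised, and reported as log2 fold change in thermal stability against DMSO controls, with values from duplicates.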

[2] = compound: NC(=O)c1cnc(N[C@@H]2CCCC[C@@H]2N)nc1Nc1cccc(-n2nccn2)c1
In short: as §1

[3] = compound: NC1(c2ccc(-c3nc4ccn5c(=O)[nH]nc5c4cc3-c3ccccc3)cc2)CCC1
In short: as §1

[4] = compound: NCC(=O)Nc1ccc(-n2nc(C(F)(F)F)cc2-c2ccc3c(ccc4ccccc43)c2)cc1
In short: as §1

entinostat = compound: Nc1ccccc1NC(=O)c1ccc(CNC(=O)OCc2cccnc2)cc1 [entinostat]
In short: as §1

vorinostat = compound: O=C(CCCCCCC(=O)Nc1ccccc1)NO [vorinostat]
In short: as §1

citarinostat = compound: O=C(CCCCCCNC(=O)c1cnc(N(c2ccccc2)c2ccccc2Cl)nc1)NO [citarinostat]
In short: as §1

silmitasertib = compound: O=C(O)c1ccc2c(c1)nc(Nc1cccc(Cl)c1)c1ccncc12 [silmitasertib]
In short: as §1

[5] = compound: O=C1NC(=O)C(c2cnc3ccccn23)=C1c1cn2c3c(cc(F)cc13)CN(C(=O)N1CCCCC1)CC2
In short: as §1

[6] = compound: c1cc(OCCN2CCCCC2)cc(-c2n[nH]c3ccc(-c4nnc[nH]4)cc23)c1
In short: as §1

entospletinib = compound: c1cn2cc(-c3ccc4cn[nH]c4c3)nc(Nc3ccc(N4CCOCC4)cc3)c2n1 [entospletinib]
In short: as §1

Sequence of UniProt Q9UHD2 (Q9UHD2 whole entry, looked up): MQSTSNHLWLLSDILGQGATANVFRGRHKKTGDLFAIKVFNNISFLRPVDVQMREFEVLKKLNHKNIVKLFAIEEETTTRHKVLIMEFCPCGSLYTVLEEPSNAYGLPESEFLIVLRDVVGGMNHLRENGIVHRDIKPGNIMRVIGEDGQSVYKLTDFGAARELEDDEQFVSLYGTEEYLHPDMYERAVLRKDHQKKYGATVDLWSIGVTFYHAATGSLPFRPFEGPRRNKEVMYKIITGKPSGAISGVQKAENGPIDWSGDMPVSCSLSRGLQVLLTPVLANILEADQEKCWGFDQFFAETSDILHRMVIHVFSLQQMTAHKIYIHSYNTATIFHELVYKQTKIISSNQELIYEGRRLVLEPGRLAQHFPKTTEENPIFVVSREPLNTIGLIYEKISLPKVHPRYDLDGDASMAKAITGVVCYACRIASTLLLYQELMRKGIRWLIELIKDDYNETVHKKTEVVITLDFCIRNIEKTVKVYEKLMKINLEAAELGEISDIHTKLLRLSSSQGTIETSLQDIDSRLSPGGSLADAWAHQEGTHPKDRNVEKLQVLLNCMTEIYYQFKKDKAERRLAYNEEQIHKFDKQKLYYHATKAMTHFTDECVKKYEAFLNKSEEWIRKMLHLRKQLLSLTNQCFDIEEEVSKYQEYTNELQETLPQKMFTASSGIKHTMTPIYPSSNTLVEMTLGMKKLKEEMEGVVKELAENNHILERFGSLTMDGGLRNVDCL
Sequence of UniProt Q9Y5X1 (Q9Y5X1 whole entry, looked up): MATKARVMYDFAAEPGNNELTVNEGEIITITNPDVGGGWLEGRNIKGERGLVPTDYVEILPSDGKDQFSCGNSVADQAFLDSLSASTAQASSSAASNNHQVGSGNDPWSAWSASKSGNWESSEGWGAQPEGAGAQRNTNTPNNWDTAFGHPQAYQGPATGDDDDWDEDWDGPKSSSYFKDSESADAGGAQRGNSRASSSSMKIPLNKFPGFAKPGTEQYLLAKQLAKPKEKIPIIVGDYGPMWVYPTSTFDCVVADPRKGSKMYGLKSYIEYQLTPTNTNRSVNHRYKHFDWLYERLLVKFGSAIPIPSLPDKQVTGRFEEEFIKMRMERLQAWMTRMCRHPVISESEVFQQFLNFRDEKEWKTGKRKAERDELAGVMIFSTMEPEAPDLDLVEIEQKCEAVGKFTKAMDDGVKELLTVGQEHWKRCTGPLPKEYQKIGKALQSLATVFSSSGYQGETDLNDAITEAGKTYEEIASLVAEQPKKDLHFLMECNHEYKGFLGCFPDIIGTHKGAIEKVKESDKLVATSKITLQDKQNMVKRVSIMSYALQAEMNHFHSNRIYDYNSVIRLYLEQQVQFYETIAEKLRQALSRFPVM
Sequence of UniProt Q8N1F8 (Q8N1F8 whole entry, looked up): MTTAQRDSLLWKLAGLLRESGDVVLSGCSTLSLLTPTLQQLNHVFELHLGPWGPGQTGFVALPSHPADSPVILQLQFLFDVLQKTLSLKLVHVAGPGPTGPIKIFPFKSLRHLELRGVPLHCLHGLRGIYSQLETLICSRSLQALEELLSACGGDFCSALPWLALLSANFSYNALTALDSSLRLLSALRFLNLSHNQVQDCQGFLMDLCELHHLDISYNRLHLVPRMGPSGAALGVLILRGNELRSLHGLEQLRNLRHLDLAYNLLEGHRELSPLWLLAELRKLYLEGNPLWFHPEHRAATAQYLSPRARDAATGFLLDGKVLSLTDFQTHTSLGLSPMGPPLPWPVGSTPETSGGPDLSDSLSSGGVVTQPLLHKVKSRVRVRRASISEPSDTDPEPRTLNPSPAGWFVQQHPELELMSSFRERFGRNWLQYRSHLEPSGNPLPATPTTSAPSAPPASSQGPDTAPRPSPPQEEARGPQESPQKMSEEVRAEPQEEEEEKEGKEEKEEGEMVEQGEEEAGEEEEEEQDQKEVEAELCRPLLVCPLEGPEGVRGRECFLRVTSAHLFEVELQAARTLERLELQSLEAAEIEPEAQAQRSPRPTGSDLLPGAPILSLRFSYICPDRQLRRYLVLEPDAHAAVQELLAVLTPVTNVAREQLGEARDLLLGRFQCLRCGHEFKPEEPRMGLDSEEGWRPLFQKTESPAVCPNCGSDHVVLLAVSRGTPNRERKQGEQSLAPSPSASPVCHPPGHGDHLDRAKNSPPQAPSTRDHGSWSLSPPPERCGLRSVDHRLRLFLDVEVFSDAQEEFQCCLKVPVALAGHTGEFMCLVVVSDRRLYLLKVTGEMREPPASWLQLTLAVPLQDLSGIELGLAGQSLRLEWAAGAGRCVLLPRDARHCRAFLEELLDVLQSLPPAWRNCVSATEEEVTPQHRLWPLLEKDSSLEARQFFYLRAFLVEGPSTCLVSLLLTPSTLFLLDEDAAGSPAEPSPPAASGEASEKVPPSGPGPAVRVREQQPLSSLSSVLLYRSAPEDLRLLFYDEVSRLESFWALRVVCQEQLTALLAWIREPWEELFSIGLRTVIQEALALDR
Sequence of UniProt O60749 (O60749 whole entry, looked up): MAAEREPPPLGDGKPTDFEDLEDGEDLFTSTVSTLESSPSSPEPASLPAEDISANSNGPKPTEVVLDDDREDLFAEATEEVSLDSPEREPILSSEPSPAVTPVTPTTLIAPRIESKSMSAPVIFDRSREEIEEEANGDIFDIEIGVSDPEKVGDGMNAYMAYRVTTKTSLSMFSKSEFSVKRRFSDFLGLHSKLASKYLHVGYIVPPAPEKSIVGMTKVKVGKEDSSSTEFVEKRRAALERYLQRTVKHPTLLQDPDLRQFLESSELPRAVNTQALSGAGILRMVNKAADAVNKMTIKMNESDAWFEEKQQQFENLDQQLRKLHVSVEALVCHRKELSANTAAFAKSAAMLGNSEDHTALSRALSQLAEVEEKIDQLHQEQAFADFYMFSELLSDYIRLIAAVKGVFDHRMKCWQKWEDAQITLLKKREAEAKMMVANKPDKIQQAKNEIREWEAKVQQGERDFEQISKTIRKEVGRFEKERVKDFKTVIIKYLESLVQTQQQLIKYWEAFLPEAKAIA
Sequence of UniProt Q07157 (Q07157 whole entry, looked up): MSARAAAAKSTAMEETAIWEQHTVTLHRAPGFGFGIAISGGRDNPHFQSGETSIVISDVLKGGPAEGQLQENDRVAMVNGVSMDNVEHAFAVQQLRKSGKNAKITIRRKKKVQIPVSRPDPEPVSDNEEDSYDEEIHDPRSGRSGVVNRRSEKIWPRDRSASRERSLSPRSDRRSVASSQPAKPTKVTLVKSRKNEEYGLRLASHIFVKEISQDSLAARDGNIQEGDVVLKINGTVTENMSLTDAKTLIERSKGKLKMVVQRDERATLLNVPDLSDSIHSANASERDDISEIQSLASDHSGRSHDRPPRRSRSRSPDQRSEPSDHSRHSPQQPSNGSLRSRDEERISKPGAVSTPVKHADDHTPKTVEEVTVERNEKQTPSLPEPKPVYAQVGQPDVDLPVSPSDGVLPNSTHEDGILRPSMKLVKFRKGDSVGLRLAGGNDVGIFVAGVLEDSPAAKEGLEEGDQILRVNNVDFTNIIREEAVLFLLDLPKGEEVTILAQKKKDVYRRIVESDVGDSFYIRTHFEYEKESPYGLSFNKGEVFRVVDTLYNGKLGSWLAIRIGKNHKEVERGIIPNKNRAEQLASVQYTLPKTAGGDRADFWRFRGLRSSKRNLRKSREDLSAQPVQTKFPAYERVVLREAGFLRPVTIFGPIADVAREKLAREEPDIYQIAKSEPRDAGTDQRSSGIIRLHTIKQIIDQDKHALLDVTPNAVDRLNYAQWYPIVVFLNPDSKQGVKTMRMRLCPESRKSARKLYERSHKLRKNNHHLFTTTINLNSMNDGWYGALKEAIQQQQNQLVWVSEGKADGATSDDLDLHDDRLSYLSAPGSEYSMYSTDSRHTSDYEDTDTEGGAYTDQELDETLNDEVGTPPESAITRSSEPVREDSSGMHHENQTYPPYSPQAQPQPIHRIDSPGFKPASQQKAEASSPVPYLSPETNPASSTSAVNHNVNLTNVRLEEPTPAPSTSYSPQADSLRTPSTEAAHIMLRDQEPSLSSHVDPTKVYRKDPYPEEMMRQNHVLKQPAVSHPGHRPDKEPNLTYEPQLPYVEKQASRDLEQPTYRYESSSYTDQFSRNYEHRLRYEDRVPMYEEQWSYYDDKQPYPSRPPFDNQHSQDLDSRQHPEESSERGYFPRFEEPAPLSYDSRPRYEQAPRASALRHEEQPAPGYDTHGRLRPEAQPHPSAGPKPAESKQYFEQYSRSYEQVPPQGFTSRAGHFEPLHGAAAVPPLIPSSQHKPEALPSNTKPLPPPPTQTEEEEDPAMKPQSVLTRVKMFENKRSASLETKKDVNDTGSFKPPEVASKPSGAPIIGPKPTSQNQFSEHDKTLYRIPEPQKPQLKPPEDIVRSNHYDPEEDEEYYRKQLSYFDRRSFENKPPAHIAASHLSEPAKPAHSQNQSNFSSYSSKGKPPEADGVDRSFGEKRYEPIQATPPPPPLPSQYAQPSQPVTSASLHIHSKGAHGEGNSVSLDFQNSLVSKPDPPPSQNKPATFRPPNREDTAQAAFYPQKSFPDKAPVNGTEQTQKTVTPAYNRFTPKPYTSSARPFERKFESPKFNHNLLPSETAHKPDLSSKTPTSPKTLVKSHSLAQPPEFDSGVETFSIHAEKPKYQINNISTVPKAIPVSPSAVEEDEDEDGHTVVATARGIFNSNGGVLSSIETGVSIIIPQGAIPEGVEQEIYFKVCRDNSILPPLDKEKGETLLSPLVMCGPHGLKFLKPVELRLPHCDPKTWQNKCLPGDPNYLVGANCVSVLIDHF
Sequence of UniProt Q8WVK2 (Q8WVK2 whole entry, looked up): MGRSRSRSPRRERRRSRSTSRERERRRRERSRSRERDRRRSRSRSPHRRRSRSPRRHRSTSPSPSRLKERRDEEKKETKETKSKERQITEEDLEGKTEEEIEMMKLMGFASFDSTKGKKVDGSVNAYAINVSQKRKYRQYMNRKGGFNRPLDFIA
Sequence of UniProt P62318 (P62318 whole entry, looked up): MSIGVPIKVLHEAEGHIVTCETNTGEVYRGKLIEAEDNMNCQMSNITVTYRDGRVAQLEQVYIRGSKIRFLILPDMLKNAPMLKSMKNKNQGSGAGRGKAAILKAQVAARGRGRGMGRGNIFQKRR

| Target | log2 fold change [1] | log2 fold change [2] | log2 fold change [3] | log2 fold change [4] | log2 fold change (entinostat) | log2 fold change (vorinostat) | log2 fold change (citarinostat) | log2 fold change (silmitasertib) | log2 fold change [5] | log2 fold change [6] | log2 fold change (entospletinib) |
| --- | --- | --- | --- | --- | --- | --- | --- | --- | --- | --- | --- |
| TARS2 (UniProt Q9BW92) | 0.008 | -0.018 | -0.27 (active) | -0.031 | 0.011 | -0.051 | 0.038 | -0.005 | -0.057 | -0.008 | -0.072 |
| TJP2 isoform 7 (UniProt Q9UDY2) | -0.129 | -0.007 | -0.171 | -0.051 | 0.014 | 0.161 | 0.039 | -0.061 | 0.025 | -0.167 | 0.037 |
| STK11IP (UniProt Q8N1F8) | 0.098 | -0.412 | -0.285 | 0.086 | 0.046 | -0.184 | -0.032 | 0.217 | 0.095 | 0.016 | 0.036 |
| SRRM2 (UniProt Q9UQ35) | -0.004 | -0.055 | 0.005 | -0.036 | 0.025 | 0.226 | 0.071 | -0.141 | -0.225 | -0.25 | -0.048 |
| STK39 (UniProt Q9UEW8) | -0.064 | 0.034 | -0.146 | -0.028 | 0.069 | 0.063 | 0.051 | 0.003 | 0.003 | -0.072 | -0.007 |
| SLC25A42 (UniProt Q86VD7) | 0.121 | 0.021 | -0.015 | 0.05 | -0.027 | -0.102 | -0.015 | -0.033 | -0.034 | -0.046 | 0.055 |
| TGFBRAP1 (UniProt Q8WUH2) | 0.065 | -0.03 | -0.209 | -0.006 | -0.013 | 0.256 | -0.367 | 0.056 | 0.069 | 0.013 | 0.056 |
| TAOK1 (UniProt Q7L7X3) | -0.043 | -0.04 | -0.063 | -0.068 | -0.01 | 0.048 | 0 | -0.003 | -0.038 | -0.194 | -0.009 |
| TBK1 (UniProt Q9UHD2) | 0.196 | 0 | -0.086 | -0.118 | 0.055 | -0.025 | 0.064 | 0.057 | -0.014 | -0.029 | 0.108 |
| SUN1 isoform 9 (UniProt O94901) | -0.035 | -0.073 | -0.028 | 0.102 | 0.18 | 0.06 | -0.115 | -0.009 | -0.226 | 0.075 | -0.064 |
| TBC1D24 (UniProt Q9ULP9) | 0.047 | -0.038 | -0.091 | -0.002 | 0.029 | 0.291 | 0.016 | -0.135 | -0.082 | -0.096 | 0.004 |
| SLC25A36 (UniProt Q96CQ1) | 0.131 | 0.035 | 0.015 | -0.123 | 0.036 | 0.003 | 0.063 | 0.106 | 0.027 | 0.028 | 0.022 |
| SMAD2 (UniProt Q15796) | -0.184 | -0.064 | 0.005 | -0.039 | -0.103 | -0.051 | 0.034 | -0.073 | 0.009 | -0.018 | -0.013 |
| SNRNP27 (UniProt Q8WVK2) | 0.022 | -0.015 | -0.034 | -0.043 | -0.024 | -0.008 | -0.003 | 0.06 | 0.038 | -0.025 | 0.025 |
| SNRPD3 (UniProt P62318) | 0.034 | -0.01 | 0.025 | 0.013 | -0.059 | -0.067 | -0.019 | 0.092 | 0.271 (active) | -0.055 | 0.01 |
| TMBIM1 (UniProt Q969X1) | 0.079 | -0.229 | -0.008 | -0.259 | 0.062 | -0.034 | -0.208 | 0.067 | -0.149 | 0.021 | -0.019 |
| SPTBN4 (UniProt Q9H254) | 0 | -0.09 | -0.095 | 0.033 | 0.014 | 0.026 | 0.05 | 0.062 | 0.129 | -0.013 | 0 |
| TERF2IP (UniProt Q9NYB0) | 0.009 | -0.132 | 0.007 | -0.018 | 0.061 | 0.041 | 0.068 | 0.121 | -0.051 | -0.073 | -0.026 |
| TBCD (UniProt Q9BTW9) | 0.003 | -0.057 | -0.146 | -0.03 | 0.03 | -0.013 | 0.028 | 0.039 | -0.001 | -0.063 | -0.03 |
| SPR (UniProt P35270) | 0.006 | 0.13 | 0.491 (active) | -0.002 | -0.049 | -0.154 | -0.041 | 0.004 | 0.176 | 0.066 | 0.057 |
| SNX9 (UniProt Q9Y5X1) | -0.013 | -0.022 | -0.102 | -0.055 | 0.037 | 0.058 | 0.024 | 0.033 | -0.065 | -0.067 | -0.01 |
| SRP72 (UniProt O76094) | -0.088 | -0.054 | -0.082 | -0.128 | 0.069 | 0.103 | 0.095 | 0.042 | 0.105 | -0.129 | 0.052 |
| TJP1 (UniProt Q07157) | -0.043 | -0.067 | 0.033 | -0.071 | 0.044 | 0.049 | 0.041 | -0.158 | -0.056 | -0.092 | 0.009 |
| SNX2 (UniProt O60749) | -0.001 | -0.204 | -0.146 | 0 | 0.092 | 0.093 | 0.062 | -0.068 | -0.044 | -0.082 | -0.015 |
| STARD7 (UniProt Q9NQZ5) | -0.048 | -0.113 | -0.088 | 0.012 | 0.008 | 0.114 | 0.073 | -0.011 | 0.341 (active) | -0.089 | -0.052 |
| SUMO1 (UniProt P63165) | -0.006 | -0.116 | 0.071 | -0.074 | -0.01 | -0.086 | -0.063 | -0.012 | 0.045 | -0.087 | 0.038 |
